Test results from PubChem BioAssay.
The source made the active and inactive calls.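 Rule for the calls, unless noted: active = NADPH fluorescence slope more negative than the mean of all samples by about 3 SD, 99.7% confidence; inactive = the rest.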

Tests used:
[1] = inhibitors of TNFa-induced NFkB p65 translocation, primary screen, imaging, HUVEC, MLSMR starter and 10KST1 sets (AID 438;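 active = inhibition above 20% together with a positive visual image hit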;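 note: compound added about 3h40 before a 20 min TNFalpha stimulation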;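 for inhibition: signal is the nuclear over cytoplasmic p65 intensity ratio per well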); details: HUVEC TNFa-induced p65 nuclear translocation; cell count: measured here: nuclei count (cytotoxicity indicator), at 2.08 µM; inhibition: at 2 µM, stronger effect = higher value, 0% TNFa-plus-vehicle, 100% no-TNFa wells
[2] = inhibitors of mutant huntingtin aggregation, primary screen, imaging, exon1htt(103Q)mCFP cells, high-content imaging (AID 483;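 active = visual image review flags a hit and inhibition of aggregation exceeds 20%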;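 note: compound exposure lasted 3 days before fixation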;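 for nuclei count: percent of the per-plate median nuclei count of sample wells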); details: exon1htt(103Q)mCFP cell line, aggregate imaging, at 2 µM; inhibition of aggregation: stronger effect = higher value; nuclei count: measured here: cell count, toxicity
[3] = inhibitors of E-selectin induction by TNFa, primary screen, imaging, HUVEC, immunofluorescence, MLSMR starter and 10KST1 sets (AID 487;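 active = visually confirmed hit in the image check and inhibition above 20%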;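 for inhibition: signal is fraction of cell area covered by stained E-selectin grains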;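 for nuclei count: 100% = median nuclei count of all wells on the same plate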); details: HUVEC TNFalpha-induced E-selectin immunofluorescence imaging, at 2 µM; inhibition: stronger effect = higher value; nuclei count: measured here: cell number, toxicity
[4] = molecular target: Voltage-gated potassium channel subunit beta-2 (Rattus norvegicus) (UniProt P62483); experiment: KvBeta enzyme negative modulators, primary screen, biochemical, NADPH fluorescence (AID 622;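 active = fluorescence slope higher than the sample average by over 3 SD, cut at about -0.22 in these data, passing the limit was not always enough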;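 note: slope of raw intensity against log time taken from 70 to 1610 s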); details: recombinant KvBeta, 4-cyanobenzaldehyde reduction, at 10 µM, stronger effect = higher value
Sequence of Voltage-gated potassium channel subunit beta-2 (Rattus norvegicus) (P62483 whole entry, looked up): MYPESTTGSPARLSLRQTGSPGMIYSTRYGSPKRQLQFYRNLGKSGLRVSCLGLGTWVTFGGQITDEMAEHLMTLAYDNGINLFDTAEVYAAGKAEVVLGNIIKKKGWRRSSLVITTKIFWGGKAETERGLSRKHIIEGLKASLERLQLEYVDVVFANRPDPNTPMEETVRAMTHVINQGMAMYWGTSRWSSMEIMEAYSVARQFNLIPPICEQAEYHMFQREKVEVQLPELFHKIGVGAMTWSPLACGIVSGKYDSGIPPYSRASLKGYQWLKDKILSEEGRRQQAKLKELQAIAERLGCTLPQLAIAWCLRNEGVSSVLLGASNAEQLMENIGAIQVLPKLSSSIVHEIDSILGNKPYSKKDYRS

[5] = molecular target: Voltage-gated potassium channel subunit beta-2 (Rattus norvegicus) (UniProt P62483); experiment: KvBeta positive modulators, primary screen, biochemical, NADPH fluorescence (AID 623); details: Recombinant KvBeta, NADPH fluorescence decrease slope, 10 min; at 10 µM; stronger effect = lower value;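 note: fluorescence intensity change per second fitted from 20 to 320 s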
[6] = molecular target: Alpha-2C adrenergic receptor (Homo sapiens) (UniProt P18825); experiment: modulators of alpha2C/GIRK thallium flux, primary screen, cell-based, HEK293 alpha2C/GIRK1/2 (AID 624;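 active = fluorescence slope after compound addition differing from the mean of all screened samples at 99.7% confidence, in either direction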;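 note: slope of fluorescence ratio to pre-addition baseline per second over 15 to 24 s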); details: thallium flux BTC fluorescence, at 10 µM, actives lie on both sides
Sequence of Alpha-2C adrenergic receptor (Homo sapiens) (P18825 whole entry, looked up): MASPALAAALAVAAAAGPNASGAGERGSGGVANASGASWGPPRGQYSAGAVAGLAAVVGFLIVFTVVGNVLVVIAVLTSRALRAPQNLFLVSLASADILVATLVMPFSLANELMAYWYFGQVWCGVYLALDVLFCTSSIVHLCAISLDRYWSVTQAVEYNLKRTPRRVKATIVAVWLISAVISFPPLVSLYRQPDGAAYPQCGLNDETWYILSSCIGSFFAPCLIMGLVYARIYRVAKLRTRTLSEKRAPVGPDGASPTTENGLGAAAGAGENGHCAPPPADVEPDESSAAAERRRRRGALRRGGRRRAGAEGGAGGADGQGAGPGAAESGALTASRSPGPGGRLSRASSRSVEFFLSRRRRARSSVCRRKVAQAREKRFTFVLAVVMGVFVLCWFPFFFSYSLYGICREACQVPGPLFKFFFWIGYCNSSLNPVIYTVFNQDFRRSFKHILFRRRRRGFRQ

[7] = inhibitors of Sendai virus-induced IRF3 signaling, primary screen, TLR/RLR signaling modifier project, cell-based, Sendai virus stimulus, luciferase, 10K MLSCN set (AID 602276;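 active = inhibition at or above 50% at 10 µM; inactive = inhibition below 50%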;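 note: firefly luciferase from ISG56 promoter only with Renilla not read in this screen; 0% = Sendai virus plus DMSO and 100% = medium plus DMSO without virus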); details: HEK293 RL24 IRF3 luciferase reporter, at 10 µM, stronger effect = higher value
[8] = inhibitors of poly I:C-induced TLR3 signaling, primary screen, cell-based, poly I:C stimulus, luciferase, 10K MLSCN set (AID 602277;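 active = inhibition of the reporter signal at or above 50%; inactive = inhibition below 50%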); details: HEK293-TLR3 RL24 IRF3 luciferase reporter, at 10 µM, stronger effect = higher value

SMILES | cell count [1] | inhibition [1] | inhibition of aggregation [2] | nuclei count [2] | inhibition [3] | nuclei count [3] | fluorescence slope [4] | NADPH fluorescence slope [5] | slope [6] | inhibition [7] | inhibition [8]
O=C(Nc1cccnc1)Nc1ccccn1 | 571 | -4.3% (inactive) | 6.4% (inactive) | 106% | -6.7% (inactive) | 74.1% | -0.432 (inactive) | -4.6e-05 (inactive) | 0.00395 (inactive) | -5.87% (inactive) | 0.317% (inactive)
CCCCOc1ccccc1C1C(C(N)=O)=C(C)Nc2nnnn21 (stereo not drawn) | 279 | -4.7% (inactive) | 0.7% (inactive) | 88.7% | -56% (inactive) | 97.9% | -0.459 (inactive) | 2.7e-05 (inactive) | 0.0066 (inactive) | 17.4% (inactive) | 27.7% (inactive)
COc1cc(S(=O)(=O)N(C)C)ccc1F | 333 | -4.5% (inactive) | 5.9% (inactive) | 87.4% | -114% (inactive) | 116% | -0.413 (inactive) | -5e-05 (inactive) | 0.00561 (inactive) | 17.1% (inactive) | 9.1% (inactive)
CCc1nc(NCCCN2CCOCC2)c2oc3ccccc3c2n1 | 573 | -4.4% (inactive) | -12.6% (inactive) | 106% | -55.2% (inactive) | 103% | -0.465 (inactive) | -3.3e-05 (inactive) | 0.00535 (inactive) | 17.6% (inactive) | 25.2% (inactive)
Cn1cccc1Cc1nnc(SCC(=O)Nc2ccc(F)cc2F)n1-c1ccc(F)cc1 | 664 | -5.5% (inactive) | -16.9% (inactive) | 93.7% | -12.3% (inactive) | 99.4% | -0.546 (inactive) | -7.7e-05 (inactive) | 0.00521 (inactive) | 10.4% (inactive) | 32.3% (inactive)
CC1(CC(=O)O)C(=O)N=C2C=CC=CN21 (stereo not drawn) | 489 | -10.7% (inactive) | 17.4% (inactive) | 77.5% | 12.8% (inactive) | 97.8% | -0.318 (inactive) | 2.3e-05 (inactive) | 0.0089 (inactive) | 19.8% (inactive) | 22.1% (inactive)
COc1ccc(C2CC(=O)C3=C(C2)Nc2ccccc2N(C(=O)C2CC2)C3c2cccnc2)cc1OC (stereo not drawn) | 683 | -10.9% (inactive) | -43.4% (inactive) | 87.2% | 0.8% (inactive) | 98.6% | -0.367 (inactive) | 7.5e-06 (inactive) | 0.00392 (inactive) | 10.6% (inactive) | 17.6% (inactive)
CCC1C(=O)N=C(SCC(=O)Nc2cccc3ccccc23)NC1=O (stereo not drawn) | 393 | -4% (inactive) | 3.1% (inactive) | 101% | -41.3% (inactive) | 119% | -0.564 (inactive) | -4.5e-05 (inactive) | 0.00593 (inactive) | -15.6% (inactive) | 0.719% (inactive)
CCOC(=O)c1[nH]nc(N)c1NC(=O)c1ccc(Cl)cc1Cl | 554 | -4.9% (inactive) | 3.8% (inactive) | 99.2% | -238% (inactive) | 134% | -0.456 (inactive) | 8.2e-05 (inactive) | 0.00589 (inactive) | -16.4% (inactive) | -22.5% (inactive)
CNC(=O)c1nnn(Cc2ccccc2)c1NC(C)=O | 539 | -14.7% (inactive) | -9.5% (inactive) | 102% | -73.3% (inactive) | 92.3% | -0.601 (inactive) | 4e-05 (inactive) | 0.00612 (inactive) | -13% (inactive) | -3.44% (inactive)
COc1ccc2nc3oc(C(=O)NC4CCN(Cc5ccccc5)CC4)cc3cc2c1 | 237 | -1.3% (inactive) | -19% (inactive) | 107% | -9.9% (inactive) | 110% | -0.122 (active) | -8.2e-06 (inactive) | 0.00404 (inactive) | -32.2% (inactive) | -53.8% (inactive)
COc1ccc(NC(=O)CSc2nnc(-c3ccccc3C)n2C)cc1 | 661 | 1.6% (inactive) | 3.2% (inactive) | 121% | 81.4% (active) | 111% | -0.422 (inactive) | -3.9e-05 (inactive) | 0.0036 (inactive) | 5.44% (inactive) | 28.1% (inactive)
CCS(=O)(=O)N1CCC(C(=O)NCCc2ccc(C)cc2)CC1 | 646 | -10.6% (inactive) | 2.7% (inactive) | 81.2% | -178% (inactive) | 136% | -0.596 (inactive) | 1.4e-05 (inactive) | 0.00666 (inactive) | -2.06% (inactive) | 10.2% (inactive)
